High-throughput results: PubChem BioAssay, several laboratories
In the library only some 4.6% were active in any assay of this set; here they are far more common.
tim23-1 inh: inhibits growth of tim23-1 mutant yeast. inhibition, % at 20 µM. S. cerevisiae tim23-1 growth, BacTiter-Glo luminescence, 24 h. 330,000 compounds, 1.3% hits. AID 463212;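 active = growth inhibition of the mutant yeast at or above 50%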;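 note: temperature-sensitive mutant grown at 25 °C; plate controls were DMSO-treated mutant yeast for no effect and medium wells lacking yeast for full effect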
NLRP3 yeast inh: inhibitors of NALP3 inflammasome in yeast | AID 2825 | inhibition, % at 10 µM | 330,000 compounds, 0.39% hits | Yeast reconstituted NLRP3/ASC/caspase-1, beta-gal luminescence, 24 h;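 active = inhibition of 50% or more; inactive = inhibition below 50%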;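 note: plate controls were induced DMSO wells for no effect and uninduced yeast grown without galactose for full effect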
TIM10 inh: TIM10 yeast growth inhibition. inhibition, % at 10 µM. S. cerevisiae TIM10 strain growth, BacTiter-Glo luminescence, 24 h. 330,000 compounds, 1.4% hits;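 active = inhibition of 40% or more at the single tested concentration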;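 note: wild-type TIM10 isogenic control strain grown at permissive 25 °C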
SKKanGAS inh: SKKanGAS growth inhibition. 300,000 compounds, 1.3% hits. S. pyogenes SKKanGAS, kanamycin growth, BacTiter-Glo, 6 h. inhibition, % at 7.5 µM. AID 1662;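 active = mean replicate score, as percent of positive control median, at least 50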;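 note: strain carries kanamycin resistance gene driven by streptokinase promoter and grows in 40 µg/ml kanamycin; loss of luminescence reflects streptokinase promoter inhibition or plain growth inhibition; 0% = median of DMSO wells and 100% = positive control at its reference dose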
tim10-1 inh: tim10-1 yeast growth inhibition | inhibition, % at 20 µM | 330,000 compounds, 2.2% hits | S. cerevisiae tim10-1 ts strain growth, BacTiter-Glo, 24 h;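 active = inhibition of at least 40%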;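 note: mutant grown at 25 °C; 0% = DMSO wells with yeast and 100% = wells holding no yeast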
PfHsp90 yeast 2: inhibits growth of yeast expressing Plasmodium falciparum Hsp90; S. cerevisiae expressing PfHsp90, BacTiter-Glo ATP, 48 h; yeast lacking PDR1 and PDR3 efflux regulators; inhibition, % at 9.4 µM; 310,000 compounds, 0.32% hits; AID 504621;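 active = every replicate shows inhibition above about 80%, whatever the replicate mean, limit read from the data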;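 note: 0% = DMSO neutral controls and 100% = 20 µM radicicol positive controls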
tim10-1 confirm: tim10-1 yeast growth inhibition, confirmed; shares compounds with tim10-1 inh; S. cerevisiae tim10-1 ts strain growth, BacTiter-Glo, 24 h; inhibition, % at 20 µM; 7,400 compounds, 56% hits;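 active = inhibition of yeast growth at or above a set limit in either of two repeat tests at 20 µM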;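 note: tim10-1 mutant grown at permissive 25 °C to find synthetic lethal compounds; 0% = DMSO yeast wells and 100% = medium wells without yeast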
Numbers without * were called inactive; x = not tested or not shown.

SMILES | tim23-1 inh | NLRP3 yeast inh | TIM10 inh | SKKanGAS inh | tim10-1 inh | PfHsp90 yeast 2 | tim10-1 confirm
Cc1ccccc1C(=O)Nc1ccnn1C1CCN(Cc2cnn(C)c2)CC1 | -2 | 7 | 4 | 21 | 0 | -23 | x
CN=c1sc2c(n1C)C(=O)c1ccccc1C2=O | x | x | x | x | x | -101 | x
CCN(C(=O)c1cc2c(=O)[nH]c3ccc(C)cc3c2s1)c1ccc(OC)cc1 | -9 | -16 | 0 | 11 | 9 | -16 | x
CC1(C)CC[C@]2(C(=O)O[C@@H]3OC(CO)[C@@H](O)[C@H](O)[C@H]3O)CC[C@]3(C)C(=CCC4[C@@]5(C)CC[C@H](O[C@@H]6OC(C(=O)O)[C@@H](O)[C@H](O)[C@H]6O)C(C)(C)C5CC[C@]43C)[C@@H]2C1 (some centres not stated) | 28 | -19 | 1 | x | 40* | 12 | 22
S=c1[nH]nc(COc2ccccc2)n1/N=C/c1cccs1 | 43 | 18 | 33 | -9 | 42* | 15 | 13
CCOC(=O)/C=C/C(=O)N1CCc2ccccc21 | 32 | 14 | 20 | -1 | 47* | 23 | 40*
CC(=O)c1ccc(S(=O)(=O)Nc2ccc(C(=O)N(C)CC(=O)Nc3cccc(C)c3C)cc2)cc1 | -5 | 10 | -2 | x | -4 | -3 | x
CC(C)c1cc(-c2n[nH]c(=S)n2Cc2ccccc2)cs1 | 35 | 33 | 29 | -3 | 47* | 2 | 27
N#Cc1ccccc1Sc1ccccc1C(=O)Nc1ccc2ccccc2c1 | 17 | 9 | 27 | -3 | 26 | -48 | x
Cc1cccc(C)c1NC(=S)NN(Cc1ccccc1)c1ccccc1 | 0 | 11 | 0 | 17 | 27 | 6 | x
COc1ccc(Nc2nc3ccccc3s2)cc1 | 25 | 20 | 4 | 2 | 27 | -18 | x
COc1ccc(Cl)cc1NC(=S)NCc1ccco1 | 35 | 2 | 20 | 3 | 55* | x | 36*
COc1ccc(S(=O)(=O)Cc2ccc(C(=O)N3CCN(c4ccc(Cl)cc4)CC3)o2)cc1 | 35 | 6 | 25 | 0 | 46* | 30 | 18
COc1ccc(OCC(=O)Nc2ccc(S(=O)(=O)N3CCCC3)cc2)cc1 | 31 | 13 | 37 | 1 | 26 | -10 | x
CCOC(=O)N1CCC(N(CCN(C)C)C(=S)Nc2ccc(OCC)cc2)CC1 | -2 | 0 | -22 | 6 | 10 | x | x
OCCc1ccc(-c2ccc(Cl)cc2)o1 | 23 | 12 | 16 | -9 | 43* | -10 | 25
O=c1c2ccccc2oc2cc(C#CC3(O)CCCCC3)ccc12 | 30 | 16 | 14 | 18 | 22 | -29 | x
Cc1cc(N2C3CCC2CC(O)(c2ccc(F)cc2)C3)nc(-c2ccccc2)n1 (configuration not stated) | 46 | 8 | 40 | -3 | 48* | 17 | 37*
Brc1cc2c(cc1-c1nc3ccccc3s1)OCO2 | 8 | 20 | 6 | -1 | 8 | 6 | x
O=C1CCCCC1Sc1nnc(Cc2cccs2)n1CCc1ccccc1 (configuration not stated) | 14 | 11 | 17 | x | 45* | -4 | 24
N#CCC(CNc1ncc(C(F)(F)F)cc1Cl)OC(=O)c1cccc(C(F)(F)F)c1 (configuration not stated) | 23 | -1 | 33 | -6 | 42* | 18 | 26
COc1ccc(C(C)=O)c(Oc2nc(CN3CCOCC3)nc3scc(-c4cccs4)c23)c1 | 20 | 8 | 10 | 9 | 40* | 3 | 14
Cc1cc(C)c2cc(C#N)c(N3CCCN(C(=S)NCCCN(C)C)CC3)nc2c1 | 36 | 17 | 32 | 3 | 40* | -12 | 31*
Cc1nc(NC(=O)CSc2cc(C)c3ccccc3n2)c(Cl)cc1Cl | 42 | 36 | 22 | 8 | 41* | -8 | 24
O=C1C(NS(=O)(=O)c2cccs2)=C(N2CCOCC2)C(=O)c2ccccc21 | 23 | -5 | 12 | 3 | 19 | 7 | x
O=C(COc1ccc(Cl)cc1Cl)Nc1ccc(S(=O)(=O)NC2=NCCCCC2)cc1 | 13 | 4 | 39 | -5 | 44* | 11 | 39*
S=c1[nH]cc(-c2ccccc2)n1-c1ccccc1 | 3 | 9 | -5 | -2 | 44* | 3 | 1
